Assay outcomes: PubChem BioAssay, National Center for Advancing Translational Sciences (NCATS)
Rows were chosen to be rich in hits. Some 7.4% of all compounds tested hit in one or more screens of this group.
KinaseGlo FLuc: Counterscreen for Luciferase (Kinase-Glo TM) Inhibition; Luciferin 4-monooxygenase (Photuris pensylvanica), Q27757; Kinase-Glo luciferase, ATP luminescence, 8 min; Potency, µM (series often up to 38.3 µM), without a hit: at the highest dose activity change, negative = inhibition, usual class: inhibitors; 200,000 tested, 0.28% active; AID 1379, 2008; also: % is scaled to controls: 0 for no effect and ±100 for the full control effect; nearly all actives have a fitted effect of over 60% in size
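Inhibition of Kinase-Glo luciferase light generation was assessed at 10 uM ATP in pH 7.2 imidazole buffer, with luminescence measured after eight minutes at ambient temperature.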
SMN2 splice up: qHTS Assay for Enhancers of SMN2 Splice Variant Expression. HEK293 SMN2-luciferase splicing reporter, luminescence, 30-36 h. Potency, µM (series often up to 46.1 µM), for the others: at the highest dose activity change, positive = activation, usual class: activators. 210,000 tested, 2.8% active; also: % of control where 0% means no effect; nearly all actives have a fitted effect of over 55% in size
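qHTS luciferase splicing reporter: luminescence rises when SMN2 exon 7 is included in transfected HEK293 cells. Compound exposure lasted 30-36 h at 37C, with 4.5 mM final sodium butyrate as control, followed by a ONE-Glo read.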
NPC1 prom act: qHTS Assay for NPC1 Promoter Activators; Huh7 NPC1 promoter luciferase reporter, 24 h; Potency, µM (top dose mostly 9.22 µM), inactives show at the top dose activation, most hits filed as activators; 320,000 tested, 2.4% active; AID 485313, 2010; also: % of control where 0% means no effect; nearly all actives have a fitted effect of over 60% in size
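Luminescence read-out of NPC1 promoter-driven luciferase in stably transfected Huh7 cells; compounds delivered in DMSO and left 24 h at 37C, 5% CO2, qHTS titration format.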
FLuc modulator: qHTS profiling assay for firefly luciferase inhibitor/activator using purifed enzyme and Km concentrations of substrates (counterscreen for miR-21 project) | Luciferin 4-monooxygenase (Photinus pyralis), P08659 | purified FLuc, Km substrates, luminescence inhibition | Potency, µM (titrated, usually from 57.5 µM), for the others: at the highest dose activity change, negative = inhibition, most hits filed as inhibitors | 360,000 tested, 6.9% active;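 also: plate controls were vehicle for no effect and reference inhibitor for full effect; nearly all actives have a fitted effect of over 55% in size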
Target sequence (P08659 whole entry, looked up): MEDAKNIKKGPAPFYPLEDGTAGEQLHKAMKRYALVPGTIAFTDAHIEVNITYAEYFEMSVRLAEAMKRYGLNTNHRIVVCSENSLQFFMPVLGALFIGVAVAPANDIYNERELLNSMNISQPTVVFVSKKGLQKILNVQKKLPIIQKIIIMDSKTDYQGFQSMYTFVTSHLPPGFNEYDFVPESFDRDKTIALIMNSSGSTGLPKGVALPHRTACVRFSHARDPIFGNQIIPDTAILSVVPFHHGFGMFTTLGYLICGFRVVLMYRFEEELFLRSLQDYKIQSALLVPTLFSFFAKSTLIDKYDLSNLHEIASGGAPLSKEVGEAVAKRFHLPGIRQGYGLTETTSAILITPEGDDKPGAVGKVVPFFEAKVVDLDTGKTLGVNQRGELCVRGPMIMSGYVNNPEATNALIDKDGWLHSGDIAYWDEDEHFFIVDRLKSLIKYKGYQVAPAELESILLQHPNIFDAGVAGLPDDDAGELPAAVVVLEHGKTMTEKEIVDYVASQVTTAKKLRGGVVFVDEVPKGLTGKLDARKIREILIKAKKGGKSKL
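Purified P. pyralis luciferase, 10 nM final, with Km-level 10 uM D-luciferin and 10 uM ATP in 50 mM Tris acetate pH 7.5, 10 mM Mg acetate, 0.01% Tween-20, 0.05% BSA; 6-point qHTS titration about 60 µM downward; luminescence read.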
ELG1 genotoxic: qHTS screen for small molecules that induce genotoxicity in human embryonic kidney (HEK293T) cells expressing luciferase-tagged ELG1 | HEK293T ELG1-luciferase reporter, luminescence, 16 h | AID 504466, 2011 | Potency, µM (top dose mostly 46 µM), inactives show at the highest dose activity change, positive = activation, actives largely listed as activators | 330,000 tested, 1.3% active; also: % of control where 0% means no effect; nearly all actives have a fitted effect of over 60% in size
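16 hr compound incubation (37 °C, 5% CO2) of HEK293T cells carrying luciferase-tagged ELG1; luciferase then measured by ONE-Glo luminescence after 30 min at RT.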
Rab9 promoter act: qHTS Assay for Rab9 Promoter Activators; Huh7 Rab9 promoter-luciferase reporter, luminescence, 24 h; Potency, µM (doses to about 9.22 µM), without a hit: at the highest dose activation, negative = inhibition, hits mostly activators; 320,000 tested, 2.8% active; also: % of control where 0% means no effect; nearly all actives have a fitted effect of over 60% in size
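Rab9 promoter-driven luciferase in stably transfected Huh7 cells; 1500 cells/well rested 2 h, exposed to compound in DMSO for 24 h at 37 °C, 5% CO2. Luminescence read 10 min after adding luciferase reagent at ambient temperature.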
* = called active by the depositor; ? = inconclusive; . = no result given; [ ] = dose if it differs, or a comment. Calls follow the shape of the dose curve; as a rule, active = well fitted curve in the direction sought with a large enough effect; inconclusive = small, poorly fitted or top-dose-only effect, or another doubt; inactive = no such curve, though single readings can be large; an effect the other way counts as inactive or inconclusive. Potency is read from the fitted curve at half-maximal effect.

SMILES | KinaseGlo FLuc | SMN2 splice up | NPC1 prom act | FLuc modulator | ELG1 genotoxic | Rab9 promoter act
CCOc1ccccc1/C=N/Nc1ccnc(=O)[nH]1 | . | . | 5% | -3% | 7% | -5%[1.84 µM]
Cc1ccc(N(C)C(=O)CN2C(=O)CCc3cc(S(=O)(=O)N4CCOCC4)ccc32)cc1 | . | . | . | -9% | . | .
CC1=NN(c2ccccc2)C(=O)/C1=C\C=C\c1ccccc1 | . | . | -4% | 17µM* | -15% | -1%
Cc1ccc(C)c(N2N=C(C(=O)NCCN3C(=O)S/C(=C\c4cccnc4)C3=O)CCC2=O)c1 | . | . | 1% | -2% | 0% | -5%
CCN(c1ccccc1)S(=O)(=O)c1c(C)nc2scc(C)n2c1=O | . | -11% | . | -8% | . | .
Cc1cccc(C)c1OCC(=O)NCc1nnc(SCC(=O)NC2CCCCC2C)n1C (stereo not given) | 2% | 22µM* | -1% | 11% | 2% | 1%
N/C(=N\OC(=O)COc1ccccc1)c1ccncc1 | . | . | 17% | ? | ? | 21%
CC(C)NC(=O)N(C)C[C@@H]1Oc2c(NC(=O)C3CCOCC3)cccc2C(=O)N([C@@H](C)CO)C[C@H]1C | . | . | . | . | 3% | .
COc1ccc(C(=O)CSc2ccc(-c3ccc(C)cc3)nn2)cc1 | 3% | 14µM* | 21% | 11µM* | 6% | 20%
COc1ccc2c(Sc3ccccc3)c(C(=O)NCCc3ccc(Cl)cc3)[nH]c2c1 | . | . | . | 5.4µM* | . | .
Cc1ccccc1/C(N)=N/OC(=O)c1cccs1 | ? | -3%[1.84 µM] | -1% | 6.7µM* | ? | 18%
Cc1ccccc1-c1noc(-c2ccccc2C(=O)O)n1 | . | . | 19% | 19µM* | 14% | 17%
Cc1ccc(S(=O)(=O)c2cnc(SCC(=O)Nc3ccccc3C(F)(F)F)[nH]c2=O)cc1C | . | -8% | . | 11µM* | . | .
Cc1ccc(-c2nsc3c(N4CCC(C(N)=O)CC4)ncnc23)cc1 | -2% | -16% | 1.6µM* | 1.5µM* | ? | 2.8µM*
N#Cc1ccc(CN2CCC3(CC2)CCN(C(=O)c2ccco2)CC3)cc1 | -1% | -18% | . | . | . | .
O=C(Nc1ccc2c(c1)CCC2)c1ccccc1 | -11% | 2µM* | 1.3µM* | 1.1µM* | 2.6µM* | 0.5µM*
C/C(=N\NC(=O)c1cccs1)c1ccncc1 | . | . | 16% | . | 6% | 2%
COC(=O)c1cc(-c2ccc(Br)cc2)on1 | 1% | -2% | -1% | 8.5µM* | 1% | 1%
Nc1c(-c2cccs2)cnn1-c1nc(-c2ccc(Cl)cc2Cl)cs1 | -6% | 3% | -2% | ? | 5% | 0%
Clc1ccc2nc(-c3ccc(Cl)nc3)[nH]c2c1 | . | . | 2.2µM* | 12µM* | ? | 17%[1.84 µM]
COCCNc1cnn(-c2ccccc2)c(=O)c1Cl | . | . | 16% | -18% | 3% | 16%
CCOC(=O)N1CCN(CCC(=O)Nc2cc(C)ccc2C)CC1 | . | -5% | 0% | 0% | -17% | 11%
Cc1cccc(/C(N)=N/OC(=O)CCCN2C(=O)c3ccccc3C2=O)c1 | -6% | 5% | -5% | -1% | 2% | 3%
O=c1c2oc3ccccc3c2n(Cc2ccccc2F)c(=O)n1Cc1ccccc1 | . | . | . | -2% | . | .
Cc1ccc(NC(=O)CSCC(=O)NCc2ccco2)cc1 | . | . | -8% | 1% | 0% | -4%
SMILES | KinaseGlo FLuc | SMN2 splice up | NPC1 prom act | FLuc modulator | ELG1 genotoxic | Rab9 promoter act
N#C/C(=C\c1ccc(OCC(N)=O)cc1)c1ccccc1 | 0% | 23% | 25% | 3.8µM* | ? | 22%
Cc1[nH]c2ccccc2c1/C=N/NC(=O)c1ccccc1 | . | . | 0% | ? | 4% | -1%
Cc1nnc(SCc2nnc(-c3ccccc3Br)o2)n1-c1ccccc1 | 0% | -11% | -1% | -14% | 1% | -1%
CC(=O)Nc1ccc(Nc2nc(-c3cc4ccccc4oc3=O)cs2)cc1 | . | . | ? | 5.4µM* | ? | ?
Cc1ccc(/C=C/C(=O)Nc2ccc(S(=O)(=O)Nc3onc(C)c3C)cc2)cc1 | . | . | 1% | 15µM* | 5% | 1%
CC(=O)Nc1ccc(NC(=O)c2ccc(CSc3ccccc3)o2)cc1 | 1% | -48% | -2% | -5% | -5% | -3%
CC(C)Cn1nc(C(=O)Nc2nnc(C3CC3)s2)c2ccccc2c1=O | . | . | 0% | 3% | -3% | -5%
COc1cccc(CNC(=O)CCC2CCCN(C(=O)c3cc4ccccc4o3)C2)c1 (stereo not given) | . | . | ? | 13µM* | 11% | 4.5µM*
CN(C)C(=O)c1cn(-c2ccccc2)nc1-c1cc2ccccc2o1 | 1% | -9% | -1% | 24µM* | -1% | -4%
Cc1cc([N+](=O)[O-])nn1CC(=O)N/N=C/c1ccc(O)cc1O | . | . | -13% | -2% | 21% | -19%
O=C(Nc1ccccc1)c1cccc(=O)o1 | . | . | 1% | 0% | 6% | 2%
Cc1ccc(S(=O)(=O)c2nc(-c3ccccc3Cl)oc2N(C)C)cc1 | . | . | -4% | 15µM* | ? | -1%
O=C(N/N=C/c1ccoc1)c1ccc([N+](=O)[O-])cc1 | . | . | 4% | 21µM* | 7% | 1%
Cc1ccc(N=Nc2c(=O)[nH]n3c(=O)cc(C)[nH]c23)cc1 | ? | -37% | 6% | 15µM* | ? | 7%
COc1cccc(NC(=O)Cn2c(=O)n(Cc3ccc(C(=O)NCc4ccc5c(c4)OCO5)cc3)c(=O)c3ccccc32)c1 | . | -5% | . | 0% | . | .
O=C(Nc1ccon1)c1ccc2c(c1)OCO2 | -9% | ? | 27% | ? | ? | ?
CCn1c(/C=C/c2c(C)[nH]c3ccccc23)nc2ccccc2c1=O | -4% | -6%[1.84 µM] | -2% | -3% | 7% | 9%
O=C(COC(=O)c1ccc(Cl)nc1)Nc1ccc2c(c1)CCC2 | . | . | . | . | 0% | .
COc1cc2c(cc1OC)n(Cc1ccc([N+](=O)[O-])cc1)c(=O)n1nc(-c3ccccc3)nc21 | . | . | . | 1% | . | .
COc1ccc(/C=C(\CC(=O)O)c2nc3ccccc3o2)cc1 | 4% | 30% | 2% | 9.5µM* | 16µM* | ?
CCc1nc2sc3c(c2c(=O)o1)CCCC3 | -3% | 13% | 0% | ? | ? | 1%
COc1ccccc1OCC(=O)NCCC1=CCCCC1 | 0% | 12% | -2% | 2% | 0% | -5%
